We go through 23 compounds from PubChem BioAssay (NCATS).

Results filed as inconclusive are left out. Entries that show only a call come without a potency. Calls of active or inactive are those of the source. Unless noted, the call rests on the fitted dose curve; in most records, active means well fitted inhibition curve with a large enough effect; inconclusive means small, poorly fitted or top-dose-only effect; inactive means flat fitted curve, though single readings scatter. Where a SMILES comes first, the peptide text is derived from it. Bridges are numbered along the chain shown (N, C = ends). [ ]: non-standard residue; d: D form. hArg = N=C(N)NCCCC[C@H](N)C(=O)O; Mpa = O=C(O)CCS

Sequence of Estrogen receptor (Homo sapiens) (P03372 whole entry, looked up): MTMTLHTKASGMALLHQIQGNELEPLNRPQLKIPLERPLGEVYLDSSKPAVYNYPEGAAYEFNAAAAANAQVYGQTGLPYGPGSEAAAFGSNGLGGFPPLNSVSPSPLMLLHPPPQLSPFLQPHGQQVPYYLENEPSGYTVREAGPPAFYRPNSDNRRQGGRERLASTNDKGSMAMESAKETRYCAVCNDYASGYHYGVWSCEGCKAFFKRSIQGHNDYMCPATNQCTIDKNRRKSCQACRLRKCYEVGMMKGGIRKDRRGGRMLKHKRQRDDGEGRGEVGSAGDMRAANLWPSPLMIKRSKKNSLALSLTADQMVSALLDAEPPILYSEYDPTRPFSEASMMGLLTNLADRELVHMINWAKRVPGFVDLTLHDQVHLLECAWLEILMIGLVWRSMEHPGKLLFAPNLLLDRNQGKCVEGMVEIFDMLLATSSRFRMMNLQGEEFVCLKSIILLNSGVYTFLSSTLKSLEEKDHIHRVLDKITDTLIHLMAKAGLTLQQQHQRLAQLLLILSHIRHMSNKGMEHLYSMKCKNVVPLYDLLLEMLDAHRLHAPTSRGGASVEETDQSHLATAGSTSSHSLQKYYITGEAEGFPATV
Sequence of DNA dC->dU-editing enzyme APOBEC-3G (Homo sapiens) (Q9HC16 whole entry, looked up): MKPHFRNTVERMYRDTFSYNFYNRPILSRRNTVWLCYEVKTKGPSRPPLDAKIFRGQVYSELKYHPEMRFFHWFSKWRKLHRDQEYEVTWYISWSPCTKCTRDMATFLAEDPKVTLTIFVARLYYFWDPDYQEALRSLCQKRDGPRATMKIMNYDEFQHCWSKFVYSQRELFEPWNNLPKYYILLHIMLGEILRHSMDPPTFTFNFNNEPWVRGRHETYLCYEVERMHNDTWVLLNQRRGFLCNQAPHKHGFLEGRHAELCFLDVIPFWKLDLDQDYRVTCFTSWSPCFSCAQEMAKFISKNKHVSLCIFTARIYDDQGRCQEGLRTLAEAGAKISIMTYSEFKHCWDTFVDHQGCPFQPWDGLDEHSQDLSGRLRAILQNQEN

In the first assay the target is Ubiquitin carboxyl-terminal hydrolase 1 (Homo sapiens) (UniProt O94782). As to the kind of experiment: Inhibitors of USP1/UAF1: Pilot qHTS (AID 504865).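 Further: rhodamine fluorescence freed from ubiquitin-rhodamine substrate followed over time; top concentration of the series differs between compounds; nearly all actives have a fitted effect of over 35% in size.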 The conditions noted are these: purified USP1/UAF1, Ub-rhodamine cleavage fluorescence; series mostly up to 114 µM. In outline: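 USP1/UAF1 complex (1nM) preincubated with compound 15 min at room temperature, then Ub-Rho substrate (150nM final) added. Fluorescence read kinetically at 480/540 nm, 6 reads every 60 seconds. Buffer: 50mM HEPES pH 7.8, 0.5mM EDTA, 0.1 mg/ml BSA, 1mM TCEP, 0.01% Tween-20.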
Sequence of Ubiquitin carboxyl-terminal hydrolase 1 (Homo sapiens) (O94782 whole entry, looked up): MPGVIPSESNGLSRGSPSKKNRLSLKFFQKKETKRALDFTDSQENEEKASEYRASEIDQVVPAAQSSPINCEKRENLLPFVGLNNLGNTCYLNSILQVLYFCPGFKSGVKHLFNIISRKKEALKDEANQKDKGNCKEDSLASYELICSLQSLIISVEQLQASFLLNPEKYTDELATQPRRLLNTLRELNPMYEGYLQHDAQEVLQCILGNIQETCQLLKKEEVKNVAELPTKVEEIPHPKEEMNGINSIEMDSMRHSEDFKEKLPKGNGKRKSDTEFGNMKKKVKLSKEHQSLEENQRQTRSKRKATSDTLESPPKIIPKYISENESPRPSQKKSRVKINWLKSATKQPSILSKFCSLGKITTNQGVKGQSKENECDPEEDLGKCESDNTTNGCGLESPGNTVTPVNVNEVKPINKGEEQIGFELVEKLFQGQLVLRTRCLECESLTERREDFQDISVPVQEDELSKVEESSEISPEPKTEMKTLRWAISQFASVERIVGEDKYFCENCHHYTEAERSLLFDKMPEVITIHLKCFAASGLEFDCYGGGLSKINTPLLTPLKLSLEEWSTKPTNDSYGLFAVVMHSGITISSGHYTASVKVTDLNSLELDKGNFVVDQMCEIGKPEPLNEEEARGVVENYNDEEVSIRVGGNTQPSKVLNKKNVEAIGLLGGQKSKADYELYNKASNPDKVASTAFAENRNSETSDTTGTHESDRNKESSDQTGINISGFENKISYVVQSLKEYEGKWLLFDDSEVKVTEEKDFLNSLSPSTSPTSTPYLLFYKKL
For orientation: In qHTS, concentration-response curves come from the screen itself.
For the compound `O=C(CCBr)N1CCN(C(=O)CCBr)CC1`, the Potency result is “inactive”.
On the same count and under the same terms, the entry for `Nc1ncnc2c1ncn2[C@@H]1O[C@H](COP(=O)(O)O)[C@@H](O)[C@H]1O` is “inactive”.
Same read-out and setting: the entry for `COc1ccccc1OCC(O)CO` (centres undefined) is “inactive”; for `O=C(O)c1ccccc1C(=O)Nc1ccc(S(=O)(=O)Nc2nccs2)cc1` it is “inactive”.
For the compound `CC(=O)NS(=O)(=O)c1ccc(N)cc1`, the Potency entry was “inactive”.
Same read-out and setting: for `CCN(CC)C(=O)c1cccc(C)c1` the value was “inactive”.
Same read-out and setting: the entry for `CCCCOC(=O)c1ccc(N)cc1` is “inactive”; for `NS(=O)(=O)c1ccc(C(=O)O)cc1` it is “inactive”.
With `OC(CCN1CCCC1)(c1ccccc1)C1CCCCC1` (centres undefined), the Potency result is “inactive”.
Regarding `C[N+]1(C)CCCC(OC(=O)C(O)(c2ccccc2)c2ccccc2)C1` (centres undefined), the Potency result was “inactive”.
Regarding `CCCC(O)C(CC)CO` (centres undefined), the Potency entry was “inactive”.
The same measure, in the same setting: for `C[C@@H]1O[C@@H](OC[C@H]2O[C@@H](Oc3c(-c4ccc(O)c(O)c4)oc4cc(O)cc(O)c4c3=O)[C@H](O)[C@@H](O)[C@@H]2O)[C@H](O)[C@H](O)[C@H]1O` the value was “inactive”.
Turning to `Cn1c([N+](=O)[O-])cnc1COC(N)=O`, the Potency result is “inactive”.
Regarding `NC(=O)[C@@H]1CSSCCC(=O)N[C@@H](CCCCN=C(N)N)C(=O)NCC(=O)N[C@@H](CC(=O)O)C(=O)N[C@@H](Cc2c[nH]c3ccccc23)C(=O)N2CCC[C@H]2C(=O)N1` ([Mpa][hArg]GDWPC-NH2; disulfide 1-7), the Potency result was “inactive”.
`O=C(O)CCCc1ccccc1`: the Potency result is “inactive”.
With `Cc1c(N(C)C)c(=O)n(-c2ccccc2)n1C`, the Potency entry is “inactive”.

Another assay deals with DNA dC->dU-editing enzyme APOBEC-3G (Homo sapiens) (UniProt Q9HC16). As to the kind of experiment: qHTS for inhibitors of Vif-A3G interactions: Validation (AID 588379). The conditions noted are these: Vif-A3G protein interaction assay; series mostly up to 46.1 µM. In short, it runs like this:
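HeLa cells stably expressing Vif and A3G-eYFP, 700 cells/well, incubated overnight at 37 deg C, then exposed to compound overnight at 37 deg C. Inhibition of Vif-mediated degradation read as increased yellow fluorescence (Ex 488/Em 500-530) by laser-scanning cytometry.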
In the case of `C1CCN2C[C@@H]3C[C@@H](CN4CCCC[C@@H]34)[C@H]2C1`, the call was inactive.
On to `O=C(O)CCCCC1CCSS1` (centres undefined), for which the compound was called inactive.
Turning to `CN[C@@H]1[C@H](O)[C@H](NC)[C@H]2O[C@@]3(O)C(=O)C[C@@H](C)O[C@H]3O[C@@H]2[C@H]1O`, the result was inactive.

For another assay, the target named is Estrogen receptor (Homo sapiens) (UniProt P03372). As to the kind of experiment: qHTS assay for small molecule antagonists of estrogen receptor alpha signaling (AID 588513; active means well fitted curve in the direction sought with a large enough effect in the signal ratio, with a control signal flat, not every such curve was filed as active; the % refers to the signal ratio). The following applies: ER-alpha-UAS-bla HEK293, beta-lactamase ratio, antagonist mode; series mostly up to 76.9 µM. In short, it runs like this:
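ER-alpha-UAS-bla GripTite HEK 293 cells in medium with 2% charcoal/dextran-treated FBS were preincubated 4 h at 37 C, dosed with compound (1:2 titration), stimulated with 0.5nM 17-beta-estradiol for 18 h, then read by CCF4 beta-lactamase fluorescence.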
As for `O=C(O)CCCCC1CCSS1` (centres undefined), the outcome was inactive.
Consider `CCCCCCCC(=O)OCC(COC(=O)CCCCCCC)OC(=O)CCCCCCC`, for which the outcome was inactive.
On the same count and under the same terms, the entry for `CC(=O)Nc1ccc(C(=O)O)cc1` is “inactive”.
On to `Nc1ccc(S(=O)(=O)c2ccc(N)cc2)cc1`, for which the result was inactive.
Still for that read-out and setting: for `CC[N+](CC)(CC(=O)Nc1c(C)cccc1C)Cc1ccccc1` the value was “inactive”.
`CC(=O)NS(=O)(=O)c1ccc(N)cc1`: the outcome was inactive.
For the compound `CCN(CC)C(=O)c1cccc(C)c1`, the outcome was inactive.
On to `CCCCOC(=O)c1ccc(N)cc1`, for which the result was inactive.
Turning to `CCCC(O)C(CC)CO` (centres undefined), the result was inactive.
`Cc1c(N(C)C)c(=O)n(-c2ccccc2)n1C`: the result was inactive.
